Drawing on PubChem BioAssay (NCATS), this text covers Potency, max response and outcome for six molecules.

SMILES strings stand for the structures. Values without a mark were called inactive. Records with an inconclusive call do not appear. Active and inactive are the calls of the source. Calls follow the shape of the dose curve; as a rule, active = well fitted curve in the direction sought with a large enough effect; inconclusive = small, poorly fitted or top-dose-only effect, or another doubt; inactive = no such curve, though single readings can be large; an effect the other way counts as inactive or inconclusive.

Test [1] has as its system Zika virus NS2B-NS3 protease (unlinked complex). In words: Primary screen GU Rhodamine qHTS for Zika virus inhibitors: Unlinked NS2B-NS3 protease assay (AID 1347159). Also: % is scaled to controls: 0 for no effect and ±100 for the full control effect; nearly all actives have a fitted effect of over 60% in size. In a few lines: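 In dose–response format, inhibition of unlinked protease (25 nM) was measured with 1.5 microM bis-peptide Rhodamine110 substrate. Aprotinin served as the intraplate control.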
A general note: qHTS replaces the single test concentration by a dilution series.

Test [2] concerns Zika virus NS2B-NS3 protease (linked construct). Nature of the test: Primary screen NINDS Rhodamine qHTS for Zika virus inhibitors (AID 1347160). Also: % is scaled to controls: 0 for no effect and ±100 for the full control effect; nearly all actives have a fitted effect of over 55% in size. In a few lines:
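Each compound, titrated, sat 15 min with 25 nM linked protease before 1.5 microM Rhodamine110 substrate went in. Fluorescence gain over the next 15 min, in pH 8.0 Tris with Tween 20, gave Hill-fitted curves.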

The target in test [3] is Calcium and integrin-binding protein 1 (Homo sapiens) (UniProt Q99828). Nature of the test: Primary qHTS for Identification of Calcium Integrin Binding Protein 1 (CIB1) Competitor (AID 1508620).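 Also: GST tagged CIB1 binding a fluorescein labelled alphaIIb integrin peptide tracer; top concentration of the series differs between compounds; % is scaled to controls: 0 for no effect and ±100 for the full control effect.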 In short, it runs like this: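 CIB1-GST (1 uM final) and compound incubated 15 min at room temperature before adding FITC-alphaIIb peptide tracer (100 nM final). Competition for binding read by fluorescence polarization (ex 480, em 540) after another 15 min at room temperature.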
Sequence of Calcium and integrin-binding protein 1 (Homo sapiens) (Q99828 whole entry, looked up): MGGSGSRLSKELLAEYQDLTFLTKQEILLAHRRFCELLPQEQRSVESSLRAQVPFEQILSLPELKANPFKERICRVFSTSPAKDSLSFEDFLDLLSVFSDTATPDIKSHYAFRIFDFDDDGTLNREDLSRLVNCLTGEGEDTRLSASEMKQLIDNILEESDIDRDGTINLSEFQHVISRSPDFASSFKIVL

Test [4] addresses Glutathione peroxidase 1 (Homo sapiens) (UniProt P07203). In words: Primary qHTS Assay for Inhibitors of Recombinant Selenoprotein Glutathione Peroxidase 1 (GPX1) (AID 1845191). Also: nearly all actives have a fitted effect of over 65% in size. In short, it runs like this:
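NADPH consumption tracked by fluorescence at 340/450 nm between t=0 and t=15 min, room temperature. Final mix: 10 nM GPX1, 100 nM glutathione reductase, 1 mM GSH, 0.5 mM NADPH, 0.5 mM cumene hydroperoxide, 0.01% BSA; 30 min compound–enzyme preincubation.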

The target of test [5] is Phospholipid hydroperoxide glutathione peroxidase GPX4 (Homo sapiens) (UniProt P36969). In words: Primary qHTS Assay for Inhibitors of Recombinant Selenoprotein Glutathione Peroxidase 4 (GPX4) (AID 1845192). Also: % is scaled to controls: 0 for no effect and ±100 for the full control effect; nearly all actives have a fitted effect of over 65% in size. In a few lines: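 NADPH consumption followed by fluorescence at 340/450 nm, t=0 and after 15 min at room temperature. Reaction started with cumene hydroperoxide (0.5 mM final) after 30 min compound–GPX4 preincubation; final 200 nM GPX4, 100 nM GR, 1 mM GSH, 0.5 mM NADPH.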
Sequence of Phospholipid hydroperoxide glutathione peroxidase GPX4 (Homo sapiens) (P36969 whole entry, looked up): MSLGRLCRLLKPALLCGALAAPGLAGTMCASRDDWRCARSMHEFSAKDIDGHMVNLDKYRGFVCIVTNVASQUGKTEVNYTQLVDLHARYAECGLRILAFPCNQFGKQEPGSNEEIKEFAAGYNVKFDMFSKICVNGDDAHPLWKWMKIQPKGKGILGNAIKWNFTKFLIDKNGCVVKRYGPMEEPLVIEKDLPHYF

A short description of test [6]: Primary fluorescence-based thiol-reactive (MSTI) qHTS assay for identification of artifact compounds. (AID 1845221).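 Also: thiol-reactive compounds lower the probe fluorescence signal; nearly all actives have a fitted effect of over 65% in size.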 In a few lines:
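MSTI probe at 4 uM final in 2% DMSO/PBS pH 7.4; compounds, 1 h at room temperature in dark. Fluorescence Ex/Em 525/598 nm, normalised to Acetyl-MSTI and MSTI, fitted to 4-parameter Hill.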

Test [7] has as its system Nanoluciferase (engineered Oplophorus gracilirostris luciferase). Nature of the test: Primary Nanoluciferase (NLuc) qHTS assay for identification of artifact compounds. (AID 1845222).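 Also: 0% = DMSO and -100% = no enzyme.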 In short, it runs like this:
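Compounds are pinned into diluted (1:55) conditioned medium of NLuc-expressing S16 cells and held 15 min at room temperature protected from light. Nano-Glo substrate follows, and luminescence is read 5 min later.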

In the next test the test system is CRL-7250. Nature of the test: Cytotoxic Profiling of Annotated Libraries Using Quantitative High-Throughput Screening (AID 1296008). Also: nearly all actives have a fitted effect of over 60% in size. Also: potency is read from the fitted curve at half-maximal effect. As to max response: % is scaled to controls: 0 for no effect and ±100 for the full control effect. The following applies: Five cell lines viability, CellTiter-Glo ATP luminescence, 48-72 h; max response: hits give low values. In short, it runs like this:
(§1)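 Cytotoxicity was measured as CellTiter-Glo ATP luminescence, read after 10 min at room temperature. Compound treatment of the cells lasted 48 or 72 hr at 37 degrees Celsius in a qHTS format.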

For a further test, the system named is C33A. In words: Primary qHTS to identify gynecologic anti-cancer compounds using libraries of approved drugs and bioactive compounds (AID 1345084). Also: nearly all actives have a fitted effect of over 55% in size. Also: potency is read from the fitted curve at half-maximal effect. The following applies: Gynecologic cancer cell panel viability, ATPlite luminescence, 48 h; series mostly up to 57.5 µM. In short, it runs like this:
(§2)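 Cells, 1,000 per well, plated 16 h, then exposed 48 h at 37 C to compounds. Viability by ATPlite luminescence after 15 min at room temperature.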

In another test the test system is CAOV3. The description is as above. The following applies: Gynecologic cancer cell panel viability, ATPlite luminescence, 48 h; series mostly up to 57.5 µM. In short, it runs like this:
as §2
On the technique in general: ATP-based viability assays read luminescence as a measure of living cells.

Another test has as its system CASKI. The test is described as above. The following applies: Gynecologic cancer cell panel viability, ATPlite luminescence, 48 h; series mostly up to 57.5 µM. In a few lines:
as §2

The next test has as its system Es-2. The description is as above. The following applies: Gynecologic cancer cell panel viability, ATPlite luminescence, 48 h; series mostly up to 57.5 µM. In short, it runs like this: as §2
The subject of another test is Hek293T. The description is as above. The following applies: Gynecologic cancer cell panel viability, ATPlite luminescence, 48 h, control line for the selectivity index; series mostly up to 57.5 µM. In short, it runs like this:
as §2

The next test concerns JEG-3. Described as above. The conditions noted are these: Gynecologic cancer cell panel viability, ATPlite luminescence, 48 h; series mostly up to 57.5 µM. In a few lines: as §2
The test system of a further test is OV90. The description is as above. The conditions noted are these: Gynecologic cancer cell panel viability, ATPlite luminescence, 48 h; series mostly up to 57.5 µM. In short, it runs like this: as §2
The test system of another test is PA-1. The test is described as above. The following applies: Gynecologic cancer cell panel viability, ATPlite luminescence, 48 h; series mostly up to 57.5 µM. In a few lines: as §2
A further test deals with Tov-21-G. Described as above. The conditions noted are these: Gynecologic cancer cell panel viability, ATPlite luminescence, 48 h; series mostly up to 57.5 µM. In short, it runs like this: as §2
Another test relates to Tov112D. The test is described as above. The conditions noted are these: Gynecologic cancer cell panel viability, ATPlite luminescence, 48 h; series mostly up to 57.5 µM. In short, it runs like this: as §2
Test [8] addresses Luciferin 4-monooxygenase (Photinus pyralis) (UniProt P08659). In words: Primary firefly luciferase (FLuc) qHTS assay for identification of artifact compounds. (AID 1845220). Also: nearly all actives have a fitted effect of over 60% in size. The conditions noted are these: outcome: dose series up to 54.1 µM unless noted. In a few lines:
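Cell-free, 1536-well qHTS. Buffer pH 7.6 with 0.01% Tween-20 and 0.05% BSA; 10 uM D-luciferin, 10 uM ATP; 10 nM P. pyralis luciferase; luminescence after 5 min.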

The next test concerns NIH3T3. Nature of the test: Cytotoxic Profiling of Annotated Libraries Using Quantitative High-Throughput Screening (AID 1296008). Also: nearly all actives have a fitted effect of over 60% in size. Also: potency is read from the fitted curve at half-maximal effect. As to max response: % is scaled to controls: 0 for no effect and ±100 for the full control effect. The conditions noted are these: Five cell lines viability, CellTiter-Glo ATP luminescence, 48-72 h; max response: hits give low values. In short, it runs like this:
as §1

Sequence of Glutathione peroxidase 1 (Homo sapiens) (P07203 whole entry, looked up): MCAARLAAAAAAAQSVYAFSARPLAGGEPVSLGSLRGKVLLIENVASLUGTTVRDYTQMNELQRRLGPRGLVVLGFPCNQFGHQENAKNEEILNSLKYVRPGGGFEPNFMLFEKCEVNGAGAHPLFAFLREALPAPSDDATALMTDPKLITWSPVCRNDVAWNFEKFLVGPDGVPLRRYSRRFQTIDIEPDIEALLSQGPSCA

Consider `C[C@]12CC[C@@H](O)C[C@@H]1CC[C@@H]1[C@@H]2CC[C@]2(C)C(=O)[C@@H](Br)C[C@@H]12`, for which the Potency entry in test [1], in [2], in test [3], in [4], in [5] and in test [6] was “inactive” throughout. Moreover, the Potency result (in [7]; with C33A; in the test with CAOV3; in the test on CASKI; in the test with Es-2; in the test with Hek293T) was “inactive” throughout. The Potency result with JEG-3, in the test on OV90, in the test with PA-1, with Tov-21-G and with Tov112D was “inactive” in each case. Further, in the test with CRL-7250, the max response is -20.8%.
For `C=C1C(=O)OC2/C=C(\COO)CC/C=C(\COC(C)=O)CC(OC(=O)C(C)CC)C12` (stereo not drawn), the Potency result in [1], in [2], in [3], in [4], in test [5] and in test [6] was “inactive” each time. The Potency entry (in [7]; in the test on C33A; in the test on CAOV3; with CASKI; in the test on Es-2; in the test on JEG-3) was “inactive” throughout. The Potency entry with PA-1, with Tov-21-G and with Tov112D was “inactive” in each case. Moreover, the outcome in test [8] was inactive. In addition, in the test with CRL-7250, the Potency is 7960 nM (active).
For `O=C(NCCN1CCC2(CC1)C(=O)NCN2c1cccc(F)c1)c1ccc(F)c(F)c1`, the Potency entry in test [1], in [2], in test [3], in [4], in test [5] and in test [6] was “inactive” throughout. For the same molecule, the Potency result (in test [7]; in the test on C33A; in the test on CAOV3; in the test with CASKI; in the test on Es-2; in the test on Hek293T) was “inactive” throughout. The Potency entry in the test on JEG-3, in the test on OV90, in the test on PA-1, in the test with Tov-21-G and in the test on Tov112D was “inactive” each time. For the same molecule, the call (in test [8]; with CRL-7250) was inactive. In the test with NIH3T3, the max response was -17.5%.
Turning to `C[C@@H]1O[C@@H](O[C@H]2CC[C@@]3(C)C(CC[C@@H]4C3CC[C@]3(C)[C@@H](C5=CC(=O)OC5)CC[C@]43O)C2)[C@H](O[C@@H]2O[C@H](CO)[C@@H](O)[C@H](O)[C@H]2O)[C@H](O)[C@H]1O` (stereo partly drawn), the Potency result in [1], in [2], in test [4], in [5], in test [6] and in [7] was “inactive” each time. Also, in [8], the result was inactive. The max response in the test on NIH3T3 is -13.4%. In addition, the Potency with C33A was 562 nM (active); with CAOV3, 1000 nM (active); in the test with Es-2 it was 891 nM (active); in the test on Hek293T, 891 nM (active); with JEG-3, 2820 nM (active); in the test on PA-1, 1000 nM (active). The Potency in the test with Tov-21-G is 708 nM (active); with Tov112D, 224 nM (active).
In the case of `C/C=C(\C)C(=O)O[C@H]1CC2C(=C1C)[C@H]1OC(=O)[C@](C)(O)[C@]1(O)[C@H](OC(=O)CCC)C[C@@]2(C)OC(C)=O` (stereo partly drawn), the Potency entry in [1], in [2], in test [3], in test [4], in test [5] and in test [6] was “inactive” throughout. In addition, the Potency entry (in [7]; with Hek293T) was “inactive” in each case. Also, the outcome in test [8] is “inactive [at 25.7 µM]”. For the same molecule, the Potency was 2240 nM (active) in the test on CRL-7250, 4470 nM (active) in the test on NIH3T3, 5010 nM (active) with PA-1 and 5010 nM (active) in the test on Tov112D.
As to `CCC(C)C1NC(=O)C(C(C)=O)=C1O` (stereo not drawn), the Potency result in test [1], in [2], in test [3], in test [4], in test [5] and in test [6] was “inactive” each time. The Potency entry (in test [7]; with C33A; with CAOV3; in the test with CASKI; in the test on Es-2; with Hek293T) was “inactive” throughout. Further, the Potency entry in the test on JEG-3, in the test with OV90, with PA-1, in the test with Tov-21-G and with Tov112D was “inactive” throughout. The molecule was called inactive in test [8]. In the test on CRL-7250, the max response is -9.18%.
